Measurements taken from PubChem BioAssay (NCATS).
Records with an inconclusive call do not appear. A call without a number means that no potency is given here. The source made the active and inactive calls. Calls follow the shape of the dose curve; as a rule, active = well fitted curve in the direction sought with a large enough effect; inconclusive = small, poorly fitted or top-dose-only effect, or another doubt; inactive = no such curve, though single readings can be large; an effect the other way counts as inactive or inconclusive.

What was measured:
[1] = Quantitative High-Throughput drug screen in 47 multiple myeloma cell lines against the NCATS MIPE library collection: KMM1_JCRB cell viability assay (AID 1918960); also: nearly all actives have a fitted effect of over 30% in size; also: potency is read from the fitted curve at half-maximal effect
In short: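 Cell viability inhibition in this qHTS is measured via ATP content (CellTiter-Glo) after 48 h drug exposure at 37 °C. Wells hold 500 cells; DMSO-treated wells define 100% and medium-only wells 0%.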

[2] = Quantitative High-Throughput drug screen in 47 multiple myeloma cell lines against the NCATS MIPE library collection: KHM11_PLB cell viability assay (AID 1918962); also: nearly all actives have a fitted effect of over 35% in size; also: potency is read from the fitted curve at half-maximal effect
In short: (§1)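 Relative luminescence from CellTiter-Glo served as the viability signal, referenced to DMSO-treated (100%) and cell-free medium (0%) controls. Treatment lasted 48 hours at 37C with 500 cells per well.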

[3] = Quantitative High-Throughput drug screen in 47 multiple myeloma cell lines against the NCATS MIPE library collection: JIM3_ECACC cell viability assay (AID 1918963; also: nearly all actives have a fitted effect of over 35% in size; also: potency is read from the fitted curve at half-maximal effect)
In short: as §1

[4] = Quantitative High-Throughput drug screen in 47 multiple myeloma cell lines against the NCATS MIPE library collection: JIM1_ECACC cell viability assay (AID 1918964; also: potency is read from the fitted curve at half-maximal effect)
In short: (§2)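 Myeloma cell lines, 500 cells per well, exposed to MIPE 4.0 library compounds for 48 h at 37C, 5% CO2. Viability from ATP by CellTiter-Glo luminescence; normalised to DMSO (100%) and media-only (0%) wells.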

[5] = Quantitative High-Throughput drug screen in 47 multiple myeloma cell lines against the NCATS MIPE library collection: INA6_PLB cell viability assay (AID 1918965; also: nearly all actives have a fitted effect of over 55% in size; also: potency is read from the fitted curve at half-maximal effect)
In short: as §1

[6] = Quantitative High-Throughput drug screen in 47 multiple myeloma cell lines against the NCATS MIPE library collection: JJN3_DSMZ cell viability assay (AID 1918966; also: nearly all actives have a fitted effect of over 50% in size; also: potency is read from the fitted curve at half-maximal effect)
In short: as §2

[7] = Quantitative High-Throughput drug screen in 47 multiple myeloma cell lines against the NCATS MIPE library collection: H1112_PLB cell viability assay (AID 1918967; also: nearly all actives have a fitted effect of over 30% in size; also: potency is read from the fitted curve at half-maximal effect)
In short: as §2

[8] = Quantitative High-Throughput drug screen in 47 multiple myeloma cell lines against the NCATS MIPE library collection: Karpas25_ECACC cell viability assay (AID 1918968; also: nearly all actives have a fitted effect of over 35% in size; also: potency is read from the fitted curve at half-maximal effect)
In short: as §2

[9] = Quantitative High-Throughput drug screen in 47 multiple myeloma cell lines against the NCATS MIPE library collection: Karpas417_ECACC cell viability assay (AID 1918961); conditions: Karpas417 myeloma viability, CellTiter-Glo ATP luminescence, 48 h; viability (% of DMSO): at 45.8 µM (top of the series)
In short: as §1

[10] = Quantitative High-Throughput drug screen in 47 multiple myeloma cell lines against the NCATS MIPE library collection: KMS27_JCRB cell viability assay (AID 1918970); conditions: KMS27 myeloma cells, CellTiter-Glo ATP viability, 48 h; viability (% of DMSO): at 45.8 µM (top of the series); also: nearly all actives have a fitted effect of over 30% in size; also: potency is read from the fitted curve at half-maximal effect
In short: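 CellTiter-Glo luminescence after 48 h drug exposure at 37 °C; 500 cells/well, 1536-well format, pin-tool compound addition; DMSO = 100%, media-only = 0% viability.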

Compound	Potency [1]	Potency [2]	Potency [3]	Potency [4]	Potency [5]	Potency [6]	Potency [7]	Potency [8]	Potency [9]	Potency [10]
CN1CCC(COc2cnc(-c3cccc(Cn4nc(-c5cccc(C#N)c5)ccc4=O)c3)nc2)CC1	inactive	8.33 µM (active)	0.372 µM (active)	inactive	0.418 µM (active)	0.0332 µM (active)	0.118 µM (active)	0.0743 µM (active)	–	–
CS(=O)(=O)c1ccc(C2=C(c3ccccc3)C(=O)OC2)cc1	inactive	–	inactive	–	inactive	–	inactive	inactive	inactive	inactive
CNC1CCC(N(Cc2cccc(-c3ccncc3)c2)C(=O)c2sc3ccccc3c2Cl)CC1 (configuration not stated)	18.7 µM (active)	8.33 µM (active)	10.5 µM (active)	14.8 µM (active)	7.43 µM (active)	18.7 µM (active)	14.8 µM (active)	9.35 µM (active)	–	18.7 µM (active)
CCOc1ccccc1N=Nc1c(C)[nH]n(-c2nc(-c3ccccc3)cs2)c1=O	inactive	inactive	inactive	1.66 µM (active)	inactive	10.5 µM (active)	–	1.66 µM (active)	–	9.35 µM (active)
CN[C@@H]1[C@@H](O)[C@@H](O[C@@H]2[C@@H](O)[C@H](O[C@H]3O[C@H](CN)[C@@H](O)[C@H](O)[C@@H]3O)[C@@H](N)C[C@@H]2NC(=O)[C@@H](O)CN)OC[C@]1(C)O	inactive	–	–	inactive	inactive	inactive	–	–	inactive	–
CC1(C)[C@H]2CC[C@]3(C)[C@@H](C(=O)C=C4[C@@H]5C[C@@](C)(C(=O)O)CC[C@]5(C)CC[C@]43C)[C@@]2(C)CC[C@@H]1O	inactive	–	inactive	–	inactive	–	inactive	–	inactive	inactive
CC[C@H](C=C[C@@H](C)[C@H]1CC[C@H]2[C@@H]3CC=C4C[C@@H](O)CC[C@]4(C)[C@@H]3CC[C@]12C)C(C)C	inactive	inactive	–	–	1.62 µM (active)	inactive	inactive	inactive	–	inactive
Nc1[nH]nc2nnc(-c3c(-c4ccccc4)nn4ccccc34)cc12	4.69 µM (active)	10.5 µM (active)	9.35 µM (active)	3.32 µM (active)	1.05 µM (active)	–	4.18 µM (active)	1.66 µM (active)	–	1.87 µM (active)
O=C(O)c1nc(=O)[nH]c(=O)[nH]1	inactive	inactive	–	–	inactive	–	inactive	inactive	–	–
CC=C(C(=CC)c1ccc(O)cc1)c1ccc(O)cc1	20.9 µM (active)	inactive	–	–	16.6 µM (active)	–	–	–	–	11.8 µM (active)
COc1cc(Cl)cn2c(-c3cccc(NC4CNC4)n3)cnc12	16.6 µM (active)	18.7 µM (active)	–	4.18 µM (active)	16.6 µM (active)	–	–	–	–	–
CC(=O)NCCC(=O)N[C@@H](CCC(N)=O)C(=O)N[C@@H](CO)C(=O)N[C@@H](CCC(N)=O)C(=O)N[C@@H](CCC(N)=O)C(=O)N[C@H](C(=O)N[C@@H](Cc1ccccc1)C(=O)N[C@]1(C)CCCCCCC=CCCC[C@@](C)(C(=O)N[C@@H](CCC(N)=O)C(=O)N[C@@H](CC(N)=O)C(N)=O)NC(=O)[C@H](CC(C)C)NC(=O)[C@H](CC(C)C)NC(=O)[C@@H](CCCNC(=N)N)NC(=O)[C@H](Cc2c[nH]c3ccccc23)NC(=O)[C@H](CC(C)C)NC(=O)[C@H](CC(N)=O)NC1=O)[C@H](C)O	inactive	18.7 µM (active)	–	7.43 µM (active)	20.9 µM (active)	14.8 µM (active)	–	26.4 µM (active)	–	–
Cc1ccc(C(=O)N(CCCN)[C@@H](c2oc3cc(Cl)ccc3c(=O)c2Cc2ccccc2)C(C)C)cc1	0.001 µM (active)	9.35 µM (active)	inactive	–	–	18.7 µM (active)	–	–	–	inactive
CC[C@@H]([C@H](C)O)n1ncn(-c2ccc(N3CCN(c4ccc(OCC5CO[C@@](Cn6cncn6)(c6ccc(F)cc6F)C5)cc4)CC3)cc2)c1=O (some centres not stated)	5.9 µM (active)	inactive	5.26 µM (active)	–	10.5 µM (active)	4.18 µM (active)	–	6.62 µM (active)	–	–
Cc1ccc2c(c1)C(=O)[C@]1(O)CCN(c3ccccc3)C1=N2	inactive	inactive	–	inactive	–	11.8 µM (active)	–	–	–	–
CC[C@H](C)n1cc(C)c2c(C(=O)NCc3c(C)cc(C)[nH]c3=O)cc(-c3ccc(N4CCNCC4)nc3)cc21	inactive	29.6 µM (active)	–	inactive	18.7 µM (active)	–	–	23.5 µM (active)	–	–
COc1ccc(C=CC(=O)Nc2ccccc2C(=O)O)cc1OC	inactive	inactive	inactive	inactive	0.0019 µM (active)	–	inactive	inactive	–	inactive
C=C1c2cccc(O)c2C(O)=C2C(=O)[C@@]3(O)C(O)=C(C(N)=O)C(=O)[C@@H](N(C)C)[C@@H]3[C@@H](O)[C@H]12	inactive	inactive	–	–	13.2 µM (active)	–	11.8 µM (active)	14.8 µM (active)	–	inactive
Cc1ccc(NC(=O)c2ccc(CN3CCN(C)CC3)cc2)cc1Nc1nc(-c2cccnc2)cs1	16.6 µM (active)	7.43 µM (active)	14.8 µM (active)	–	5.26 µM (active)	16.6 µM (active)	–	5.9 µM (active)	–	20.9 µM (active)
CCCCC(C=O)NC(=O)C(CC(C)C)NC(=O)OCc1ccccc1 (configuration not stated)	inactive	inactive	–	–	16.6 µM (active)	–	inactive	–	–	inactive
CCOC(=O)[C@H]1O[C@H]1C(=O)N[C@@H](CC(C)C)C(=O)NCCC(C)C	inactive	inactive	–	–	inactive	–	inactive	–	–	inactive
N[C@@H](CC(=O)N1CCn2c(nnc2C(F)(F)F)C1)Cc1cc(F)c(F)cc1F	inactive	inactive	inactive	inactive	–	–	inactive	inactive	–	inactive
CCN1CCC(n2cc(CNc3cc(Cl)c4ncc(C#N)c(Nc5ccc(F)c(Cl)c5)c4c3)nn2)CC1	inactive	16.6 µM (active)	14.8 µM (active)	–	20.9 µM (active)	20.9 µM (active)	–	18.7 µM (active)	–	–
O=C(c1ccc(C(=O)N2CCC(N3CCCC3)CC2)c(Nc2ccccc2)c1)N1CCC(N2CCCC2)CC1	inactive	inactive	inactive	–	–	–	inactive	inactive	–	inactive
CCOC(=O)[C@H](CCc1ccccc1)N[C@@H](C)C(=O)N1CCCC1C(=O)O (some centres not stated)	inactive	inactive	–	–	–	inactive	inactive	inactive	–	–
